Hits are enriched below; roughly 2.9% of the tested compounds scored in any of these assays.
ABCB6 inh 2: ABCB6 transporter inhibitors, primary screen, K562-ABCB6 cells, flow cytometry, MLPCN library; K562-ABCB6 porphyrin accumulation, 1 h; active compounds read low; actives 0.19% (n = 360,000); fluorescence ratio to DMSO, % at 10 µM; ATP-binding cassette sub-family B member 6 (Homo sapiens), Q9NP58;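 active = fluorescence ratio to DMSO below 75%, the collection mean minus 3 SD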;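 also: signal is porphyrin accumulated inside mitochondria; 100% equals median channel fluorescence of DMSO control wells; lower ratio means ABCB6 inhibition with less porphyrin fluorescence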
CRFR2-BP ag: agonists of CRF-BP/CRF-R2 complex, primary screen, cell-based, HEK293, calcium dye fluorescence, uHTS. calcium dye fluorescence (FLIPR); percent of saturating CRF peptide response. activation, % at 13.2 µM. actives 0.46% (n = 350,000). AID 588473, 2011;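 active = activation of at least 50%, plus an integration ratio under a set limit after plate pattern correction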;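 also: plate controls were neutral control wells without compound for no effect and CRF at EC100 for full effect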
MEKK2wt PB1 HTS: modulators of MEK5 binding to wildtype MEKK2, primary screen, biochemical, multiplex bead flow cytometry, Alexa488-MEK5. binding response (% of control), % at 10 µM. actives 1.1% (n = 290,000). Alexa488-MEK5 binding to MEKK2 WT; actives lie on both sides. Mitogen-activated protein kinase kinase kinase 2 (Homo sapiens), Q9Y2U5. AID 1531, 2009; in the data active = binding response below about 67% or above about 130%
MEKK3 PB1 HTS: modulators of MEKK3-MEK5 PB1 binding, primary screen, biochemical, wildtype MEKK3, multiplex bead flow cytometry, Alexa488-MEK5; Mitogen-activated protein kinase kinase kinase 3 (Homo sapiens), Q99759; bead-based flow cytometry, Alexa488-MEK5 binding to MEKK3; actives lie on both sides; 0 = blocked by unlabeled MEK5, 100 = vehicle; binding response (% of control), % at 10 µM; actives 1.4% (n = 290,000); AID 1529, 2009;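 active = binding response more than 3 SD above or below the average of its plate-row segment, actives on both sides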;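 also: Alexa488 bead fluorescence after subtracting the streptavidin-only scavenger bead signal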
MEKK2 mut-MEK5: MEK5 binding signal on mutant MEKK2 PB1, primary screen, biochemical, multiplex bead flow cytometry, Alexa488-MEK5. Alexa488-MEK5 binding to MEKK2 mutant. percent response, % at 10 µM. actives 0.35% (n = 290,000); in the data active = percent response above about 24%, passing the limit was not always enough
CRFR2-BP antag: antagonists of CRF-BP/CRF-R2 complex, primary screen, cell-based, HEK293, calcium dye fluorescence, uHTS. actives 0.59% (n = 350,000). inhibition, % at 11.8 µM. CRF-induced calcium fluorescence;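 active = inhibition of the ligand-induced calcium signal above about 50% at the single tested concentration, limit read from the data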
* = called active by the depositor; . = no result shown.

SMILES	ABCB6 inh 2	CRFR2-BP ag	MEKK2wt PB1 HTS	MEKK3 PB1 HTS	MEKK2 mut-MEK5	CRFR2-BP antag
CCCCCCCC[n+]1cccc(C(=O)N(CC)CC)c1	103	1	100	99	-1	1
COc1cccc(CN(C)C(=O)c2ccc(Oc3ccccc3)cc2)c1OC	95	0	103	102	6	11
CC(=O)c1c(C)[nH]c(C(=O)CN2C(=O)NC(C)(c3ccc4c(c3)OCO4)C2=O)c1C (stereo not drawn)	94	5	103	103	9	-41
O=C(c1ccccc1-n1cccc1)N1N=C(C(F)F)CC1(O)C(F)F (stereo not drawn)	101	-5	95	94	-1	-18
O=C(NCC1CCCO1)c1cc(S(=O)(=O)N2CCCC2)c(Cl)cc1Cl (stereo not drawn)	99	1	94	102	0	12
Cc1nn(Cc2ccccc2Cl)c(C)c1NC(=O)CSc1n[nH]c(C)c1[N+](=O)[O-]	.	.	112	102	16	.
CC(=O)Oc1ccc2c(c1)O/C(=C\c1ccncc1)C2=O	101	127*	89	87	-12	-67
COc1ccc(NC(=O)Cc2ccccc2)cn1	95	1	99	98	-3	-5
O=C(Cn1nc(C(=O)O)c2ccccc2c1=O)Nc1ccccc1C(F)(F)F	101	3	103	101	-1	-7
COc1ccc(-c2cc3ccccc3[nH]2)cc1	98	0	88	93	-20	60*
COc1ccc(CN2CCC(CO)(CCOc3ccccc3)CC2)cc1C	103	3	114	102	13	88*
CN(C)CCCN(C(=O)c1ccc(C(=O)c2ccccc2)cc1)c1nc2c(F)cccc2s1	95	3	143*	108	13	-10
CC(C)Cn1c(SCC(=O)N2CCc3ccccc3C2)nc2cc(Cl)ccc2c1=O	103	-1	100	98	-2	118*
COc1cccc(CNC(=O)c2cc3c(C)nc4ccccc4c3o2)c1	88	-6	115	117	13	-17
O=C(C1CCCC1)N1CCCC(Nc2ccc(F)cc2)C1 (stereo not drawn)	96	117*	99	98	0	-78
CCOc1ccc(N=Nc2c(=O)[nH]n3c(=O)c4c([nH]c23)CCCC4)cc1	87	-6	101	103	1	51*
Cc1ccc(O)c(NC(=O)c2ccc3c(c2)C(=O)N(Cc2ccco2)C3=O)c1	97	0	83	83	-13	10
Clc1nc(N2CCOCC2)ncc1Br	100	-2	-4.0*	91	2	-5
COc1ccc(C2=CC(c3ccc(OC)c(OC)c3)n3nnnc3N2)c(OC)c1 (stereo not drawn)	157	88*	96	98	0	-1
CC(C)c1cc(C(F)(F)F)nc(NNc2nc(C(C)C)cc(C(F)(F)F)n2)n1	114	0	.	.	.	54*
N#C/C(=C\c1ccc(Sc2nc3ccccc3[nH]2)o1)c1ccccc1	95	-1	101	107	7	-6
CC1=C(C(=O)OCC(C)C)C(c2ccccc2Cl)NC(=O)N1C (stereo not drawn)	99	-7	106	105	12	8
CCN(c1ccccc1)S(=O)(=O)c1ccc(N2CCN(c3ccccc3O)CC2)nc1	83	0	.	.	.	2
Cc1ccc(C)c(NC(=S)Nc2ncccc2C)c1	99	1	104	103	9	124*
COc1cc(/C=C(\C#N)c2nc3ccccc3[nH]2)cc(OC)c1O	118	164*	96	104	-5	-205
